About 79,000 compounds went through this panel and 15% of them were active in at least one assay; those are over-represented in the sample as a whole. Active and inactive are the calls of the source. Cut-off read from the data, not from the text of the source: active = growth inhibition above about 70%; inactive = the rest.
Key:
[1] = NCI Yeast Anticancer Drug Screen. Data for the rad52 strain (AID 147);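 note: 0% = growth of vehicle-treated control cultures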; conditions: S. cerevisiae rad52 mutant growth inhibition, stronger effect = higher value
Summary of the method: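 Screen used a yeast mutant impaired in DNA repair. After compound exposure, growth was measured. Values reflect inhibition compared with vehicle-treated cells.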

[2] = NCI Yeast Anticancer Drug Screen. Data for the wt1 strain (AID 149);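 note: 0% = growth of vehicle-treated wt1 cultures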; conditions: S. cerevisiae wt1 strain (SPY 50644) growth inhibition, stronger effect = higher value
Summary of the method: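 Using yeast strain wt1, compound-induced growth inhibition was determined against vehicle-treated cultures.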

[3] = NCI Yeast Anticancer Drug Screen. Data for the rad50EPP+ strain (AID 151);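 note: 0% = growth of vehicle-treated control cultures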; conditions: S. cerevisiae rad50 mutant strain, stronger effect = higher value
Summary of the method: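 Exposing the rad50EPP+ strain to each compound, growth was compared with vehicle-only cultures to give inhibition.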

[4] = NCI Yeast Anticancer Drug Screen. Data for the mgt1 strain (AID 153); conditions: S. cerevisiae mgt1 mutant growth inhibition, stronger effect = higher value
Summary of the method: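 Genetically defined yeast (mgt1) treated with compound; inhibition of growth expressed against vehicle-treated controls.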

[5] = NCI Yeast Anticancer Drug Screen. Data for the rad50 strain (AID 155);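 note: 0% = growth of vehicle-only cultures of the same strain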; conditions: S. cerevisiae rad50 strain growth inhibition, stronger effect = higher value
Summary of the method: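 Relative growth inhibition (compound vs vehicle) was measured in yeast with a defined repair-gene alteration.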

[6] = NCI Yeast Anticancer Drug Screen. Data for the mec2-1 strain (AID 157); conditions: S. cerevisiae mec2-1 strain, stronger effect = higher value
Summary of the method: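 Readout is yeast growth inhibition, normalised to vehicle-treated controls, in the mec2-1 strain exposed to compound.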

[7] = NCI Yeast Anticancer Drug Screen. Data for the rad14 strain (AID 159);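 note: 0% = growth of vehicle-treated control cultures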; conditions: S. cerevisiae rad14 strain growth inhibition, stronger effect = higher value
Summary of the method: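 Screen for anticancer potential: a yeast strain altered in DNA damage repair is grown with compound, and reduced growth is quantified against vehicle controls.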

[8] = NCI Yeast Anticancer Drug Screen. Data for the sgs1 mgt1 strain (AID 161);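 note: 0% = growth of cultures given vehicle only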; conditions: S. cerevisiae sgs1 mgt1 strain, stronger effect = higher value
Summary of the method: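 Growth of a repair-deficient yeast mutant was monitored after compound treatment and expressed as inhibition relative to vehicle-treated cultures.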

[9] = NCI Yeast Anticancer Drug Screen. Data for the cln2 rad14 strain (AID 165);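 note: 0% = growth equal to vehicle treated cultures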; conditions: S. cerevisiae cln2 rad14 strain, stronger effect = higher value
Summary of the method: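 Relative to vehicle controls, growth inhibition of compound-treated cln2 rad14 yeast was recorded.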

[10] = NCI Yeast Anticancer Drug Screen. Data for the bub3 strain (AID 167); conditions: S. cerevisiae bub3 mutant strain, stronger effect = higher value
Summary of the method: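 Screening used yeast with an engineered genetic alteration affecting cell cycle control. Compound-exposed cultures were compared with vehicle cultures, and reduced growth was taken as inhibition.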

[11] = NCI Yeast Anticancer Drug Screen. Data for the wt2 strain (AID 169);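 note: 0% = growth of vehicle-treated yeast cultures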; conditions: S. cerevisiae wt2 strain growth inhibition, stronger effect = higher value
Summary of the method: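 Values express reduction in yeast growth under compound treatment, referenced to vehicle-treated cells.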

[12] = NCI Yeast Anticancer Drug Screen. Data for the sgs1 strain (AID 173);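 note: 0% = growth of vehicle-only control cultures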; conditions: S. cerevisiae sgs1 mutant, stronger effect = higher value
Summary of the method: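 Treat defined-mutant yeast with compound; measure growth; calculate inhibition relative to vehicle-treated cells.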

[13] = NCI Yeast Anticancer Drug Screen. Data for the mlh1 rad18 strain (AID 175); conditions: S. cerevisiae mlh1 rad18 strain growth inhibition, stronger effect = higher value
Summary of the method: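 Test agents were incubated with a yeast strain of defined genotype (DNA damage repair defect). Inhibition of growth was derived by comparison with vehicle-exposed cultures.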

[14] = NCI Yeast Anticancer Drug Screen. Data for the rad18 strain (AID 177); conditions: S. cerevisiae rad18 mutant growth inhibition, stronger effect = higher value
Summary of the method: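 A genetically defined yeast mutant impaired in DNA damage repair was treated with test compounds, then its growth was measured against cultures receiving vehicle alone.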

[15] = at 5.0 µM (retest, dose inferred, filed as 0.5)
[16] = at 50.0 µM (retest, dose inferred, filed as 5.0)

Measured: growth inhibition

Fc1ccc(NC(=S)SCc2ccc(Cl)c(Cl)c2)cc1F
inactive: [1]; at 1.2 µM -6% | [1]; at 3.7 µM -8% | [1]; at 11.0 µM 17% | [2]; at 1.2 µM -4% | [2]; at 3.7 µM 12% | [2]; at 11.0 µM 33% | [3]; at 1.2 µM -2% | [3]; at 3.7 µM 25% | [3]; at 11.0 µM 60% | [4]; at 1.2 µM -3% | [4]; at 3.7 µM -4% | [4]; at 11.0 µM 0% | [5]; at 1.2 µM -15% | [5]; at 3.7 µM -9% | [5]; [15] 66% | [5]; at 11.0 µM 45% | [5]; at 33.0 µM -12% | [6]; at 1.2 µM -4% | [6]; at 3.7 µM -4% | [6]; [15] 18% | [6]; at 11.0 µM -4% | [6]; at 33.0 µM 60% | [7]; at 1.2 µM 3% | [7]; at 3.7 µM 5% | [7]; at 11.0 µM 24% | [8]; [15] 25% | [9]; [15] -2% | [10]; at 1.2 µM -2% | [10]; at 3.7 µM -4% | [10]; [15] 1% | [10]; at 11.0 µM 21% | [11]; at 1.2 µM 10% | [11]; at 3.7 µM 13% | [11]; at 11.0 µM 64% | [12]; at 1.2 µM -5% | [12]; at 3.7 µM -1% | [12]; at 11.0 µM 44% | [13]; [15] 33% | [14]; at 1.2 µM -9% | [14]; at 3.7 µM -6% | [14]; at 11.0 µM 30%
active: [1]; at 33.0 µM 89% | [1]; at 100.0 µM 98% | [2]; at 33.0 µM 99% | [2]; at 100.0 µM 98% | [3]; at 33.0 µM 98% | [3]; at 100.0 µM 98% | [4]; at 33.0 µM 97% | [4]; at 100.0 µM 98% | [5]; [16] 98% | [5]; at 50.0 µM 90.3% | [5]; at 100.0 µM 97% | [6]; [16] 98% | [6]; at 50.0 µM 93.2% | [6]; at 100.0 µM 99% | [7]; at 33.0 µM 99% | [7]; at 100.0 µM 98% | [8]; [16] 98% | [8]; at 50.0 µM 90% | [9]; [16] 97% | [9]; at 50.0 µM 90.5% | [10]; at 33.0 µM 98% | [10]; [16] 97% | [10]; at 50.0 µM 90.8% | [10]; at 100.0 µM 98% | [11]; at 33.0 µM 99% | [11]; at 100.0 µM 99% | [12]; at 33.0 µM 99% | [12]; at 100.0 µM 97% | [13]; [16] 97% | [13]; at 50.0 µM 90.6% | [14]; at 33.0 µM 98% | [14]; at 100.0 µM 98%

Source: PubChem BioAssay (NCI)
